Measurements: ChEMBL document CHEMBL4513146, “CO-ADD screening of Karazin Kharkiv National University (Ukraine) compounds”
Entries with a potency or affinity are not part of this list.

What was measured:
Klebsiella pneumoniae = conditions: Concentration 32 ug.mL-1;; ASSAY_TEST Inhibition of Bacterial Growth; detection method Absorption (OD600); MEDIA CAMHB; plate type 384well; NBS; CORNING #3640; time 18 hr
Candida albicans = conditions: Concentration 32 ug.mL-1; ASSAY_TEST Inhibition of Fungal Growth; detection method Absorption (OD530)
Cryptococcus neoformans = conditions: Concentration 32 ug.mL-1; ASSAY_TEST Inhibition of Fungal Growth; detection method Resazurin; Absorption (OD600-OD570); plate type 384well; NBS; CORNING #3640

Row | SMILES | Inhibition (Klebsiella pneumoniae) | Inhibition (Candida albicans) | Inhibition (Cryptococcus neoformans)
1 | N#Cc1cccc(NC(=O)Cn2nc3c(Oc4ccccc4)nccn3c2=O)c1 | 7.41% | 1.17% | -6.48%
2 | Cc1ccccc1-c1noc(Cn2nc3ccc(-c4ccccc4)nn3c2=O)n1 | 4.12% | 31.81% | -15.26%
3 | CCOC(=O)C1CCCN(C(=O)Cn2nc3n(CC(C)C)c(=O)c4sccc4n3c2=O)C1 (stereo not given) | 8.18% | -1.48% | -14.07%
4 | Cc1ccc(Sc2ccc3nn(CC(=O)Nc4cccc(Cl)c4)c(=O)n3n2)cc1 | -1.6% | 23.7% | -8.64%
5 | CCC(Sc1nnc2c(=O)n(-c3ccc(F)cc3)ccn12)C(=O)Nc1cc(OC)cc(OC)c1 (stereo not given) | 12.14% | -0.61% | -13.06%
6 | CCOc1ccc(NC(=O)Cn2nc3c4cc(-c5ccc(Cl)cc5)nn4ccn3c2=O)cc1 | 10.46% | 5.03% | -14.66%
7 | Cc1ccc(Sc2nccn3c(=O)n(CC(=O)Nc4ccc(Br)cc4)nc23)c(C)c1 | 5.96% | -1.11% | -6.8%
8 | O=C(CCc1nnc2c(N3CCCCC3)nc3ccccc3n12)NCc1ccccc1Cl | 12.77% | 4.01% | -16.16%
9 | Cc1ccc(NC(=O)CSc2nnc3ccc(C(=O)Nc4cccc(F)c4)cn23)c(C)c1 | 2.38% | 9.81% | -2.98%
10 | CCc1ccccc1NC(=O)Cn1nc2n(C)c(=O)c3c(c(-c4ccccc4)cn3C)n2c1=O | 1.01% | 6.61% | -4.79%
11 | CCc1nnc2c(S(=O)(=O)N(Cc3cc(F)cc(F)c3)c3ccc(C)cc3)cccn12 | 20.07% | 3.29% | -8.74%
12 | COc1ccc(NC(=O)Cn2nc3c4cc(-c5ccc(C)cc5)nn4ccn3c2=O)cc1 | -1.42% | -0.28% | -12.53%
13 | O=C(Cn1nc2ccc(-c3ccccc3)nn2c1=O)N1CCN(c2ccc(F)cc2)CC1 | 3.94% | -0.37% | -5.73%
14 | Cc1ccc(-c2cc3c4nnc(CCC(=O)N5CCN(c6ccccc6F)CC5)n4ccn3n2)cc1C | 8.56% | 3.28% | -23.24%
15 | COc1ccc(-c2cc3c4nn(CC(=O)Nc5cc(C)ccc5OC)c(=O)n4ccn3n2)cc1 | 8.5% | 13.11% | -15.79%
16 | Cc1cc(Br)ccc1NC(=O)Cn1nc2c(Sc3ccccc3)nccn2c1=O | 5.06% | 6.68% | -7.39%
17 | O=C(Cn1nc2c3sc(N4CCCC4)nc3ncn2c1=O)Nc1ccccc1Br | 2.42% | 1.39% | -9.14%
18 | O=c1c2nnc(SCc3cccc(F)c3)n2ccn1-c1ccc(Br)cc1 | 8.43% | 4.16% | -10.68%
19 | CC(C)c1nnc2c(=O)n(CC(=O)Nc3ccc(Cl)cc3)c3ccccc3n12 | 16.79% | 3.6% | -17.29%
20 | COc1ccc(CNC(=O)Cn2nc3c(Oc4cccc(C)c4C)nccn3c2=O)cc1 | 3.56% | -0.71% | -3.17%
21 | Cc1ccc(Oc2nccn3c(=O)n(CC(=O)Nc4ccc5c(c4)OCO5)nc23)cc1 | 3.22% | -1.46% | -8.87%
22 | Cc1ccc(-c2ccc3nn(CC(=O)NCc4ccc(Cl)cc4)c(=O)n3n2)cc1C | 6.14% | 6.17% | -11%
23 | Cc1ccc(NC(=O)Cn2nc3ccc(-c4ccc(C)c(C)c4)nn3c2=O)cc1 | 11.7% | -0.59% | -13.68%
24 | Cc1cccc(NC(=O)c2ccc3nn(CC(=O)N4CCc5ccccc5C4)c(=O)n3c2)c1 | -2% | 12.37% | -12.59%
25 | COc1ccc(NC(=O)CSc2nnc3c(=O)n(-c4cccc(OC)c4)ccn23)cc1 | 5.61% | 2.12% | -13.19%
26 | Cc1cc(C)c(C(=O)CSc2nnc3c(=O)n(-c4ccc(F)c(F)c4)ccn23)cc1C | 9.61% | 5.94% | -8.7%
27 | Cc1ccccc1NC(=O)Cn1nc2c3cc(-c4ccc(Cl)cc4)nn3ccn2c1=O | 14.64% | 1.52% | -18.17%
28 | CCc1nnc2c(S(=O)(=O)N(Cc3cccc(F)c3)c3ccccc3)cccn12 | 10.23% | 3.58% | -7.54%
29 | Cc1cc2nn(CC(=O)Nc3ccccc3F)c(=O)n2c(Nc2ccc(C)c(F)c2)n1 | 4.36% | 4.06% | -8.37%
30 | COc1ccc(N(Cc2ccc(OC)c(F)c2)S(=O)(=O)c2ccc3nncn3c2)cc1 | 12.76% | 2.89% | 0.06%
